Test [1] deals with Vero E6 infected with SARS-CoV-2. Briefly: morphology score (similarity to uninfected cells); higher = more like uninfected cells. As to conditions: 24 h.
For test [2] the test system is unchanged. Briefly: SARS-CoV-2 infection rate relative to infected DMSO; higher = more infection, active = 60 or less. As to conditions: 24 h.

Each structure is given as a SMILES string.

From the supplement of paper PMC13380429 come the findings set out here.

As to `CC(C)Cc1ccc([C@@H](C)C(=O)NCCO)cc1` (racemic) [mabuprofen] (10 µM), the morphology score in test [1] is 0.127. Further, the SARS-CoV-2 infection rate in test [2] was 109% (inactive).
The like results for `COC(=O)C1=C(C)NC(C)=C(C(=O)OCCN(C)Cc2ccccc2)C1c1cccc([N+](=O)[O-])c1` (stereo unspecified) [nicardipine] (10 µM) were, in that order, 0.0181 and 103% (inactive).
For `CC(C)(Oc1ccc(Cl)cc1)C(=O)OCCOC(=O)c1cccnc1` [etofibrate] (10 µM), the morphology score in test [1] turned out to be 0.105. The SARS-CoV-2 infection rate in test [2] was 105% (inactive).
The like results for `Cc1coc2c1C(=O)C(=O)c1c-2ccc2c(C)cccc12` [tanshinone-I] (10 µM) were, in that order, -0.0142 and 106% (inactive).
On to `Cc1ccccc1C(=O)c1ccc(Nc2ccc(Br)cc2N)cc1Cl` (10 µM), for which the morphology score in test [1] is -0.138. In addition, the SARS-CoV-2 infection rate in test [2] is 102% (inactive).
In the same order, the values of `CC(C)(C)NCC(O)c1cc(O)cc(O)c1` (stereo unspecified) (10 µM) are 0.0272 and 113% (inactive).
In the same order, the values of `O=C1CN=C(c2cccc(Br)c2)c2oc3ccccc3c2N1` (10 µM) are 0.0252 and 95.5% (inactive).
In the same order, the values of `N#Cc1c[nH]c2c(C(=O)N3CCN(CCc4ccc(F)cc4)CC3)cccc12` [pruvanserin] (10 µM) are 0.117 and 98.5% (inactive).
With `CN1[C@@H]2CC[C@H]1C[C@@H](OC(c1ccccc1)c1ccccc1)C2` [benztropine-mesylate] (10 µM), the morphology score in test [1] came out at 0.481. The SARS-CoV-2 infection rate in test [2] is 84.5% (inactive).
The like results for `CNC(=O)[C@H]1O[C@@H](n2cnc3c(NCc4cccc(I)c4)nc(Cl)nc32)[C@H](O)[C@@H]1O` (10 µM) were, in that order, -0.0292 and 107% (inactive).
On to `O=C1NC(O)CCN1[C@@H]1O[C@H](CO)[C@@H](O)[C@H]1O` (stereo partly specified) [tetrahydrouridine] (10 µM), for which the morphology score in test [1] came to 0.167. Moreover, in test [2], the SARS-CoV-2 infection rate is 103% (inactive).
In the case of `O=C(OCCN1CCOCC1)c1cccnc1Nc1cccc(C(F)(F)F)c1` [morniflumate] (10 µM), the morphology score in test [1] turned out to be 0.0767. For the same molecule, in test [2], the SARS-CoV-2 infection rate is 108% (inactive).
On to `CN(C)C(=O)Nc1cccc(-c2ccc(N(C)C)cc2)c1` [atglistatin] (10 µM), for which the morphology score in test [1] came out at 0.11. Also, the SARS-CoV-2 infection rate in test [2] is 98% (inactive).
The like results for `Cc1ncc(CO)c(C=O)c1O` [pyridoxal] (10 µM) were, in that order, -0.165 and 109% (inactive).
The like results for `O=c1[nH]c(=O)n([C@H]2C[C@H](O)[C@@H](CO)O2)cc1Br` [broxuridine] (0.833333 µM) were, in that order, 0.0347 and 108% (inactive).
The like results for `O=c1[nH]nc2c3c(cccc13)N=C(CN1Cc3ccccc3C1)N2` (10 µM) were, in that order, 0.219 and 91% (inactive).
Turning to `O=Nc1ccc(O)c2ncccc12` (10 µM), the morphology score in test [1] is -0.131. Moreover, the SARS-CoV-2 infection rate in test [2] is 108% (inactive).
The like results for `Cc1cc(Cn2cnc3c2C[C@@H](C(=O)O)N(C(=O)C(c2ccccc2)c2ccccc2)C3)ccc1N(C)C` (10 µM) were, in that order, 0.0919 and 99% (inactive).
On to `O=C(O)Cc1cccnc1C(=O)O` [homoquinolinic-acid] (10 µM), for which the morphology score in test [1] was determined as 0.0575. Further, the SARS-CoV-2 infection rate in test [2] is 102% (inactive).
The like results for `O=C(NCCS(=O)(=O)c1ccc(C(F)(F)F)cn1)c1ccc(Cl)cc1` (10 µM) were, in that order, 0.178 and 99% (inactive).
With `COc1cc2c(cc1OCCCN1CCCC1)N=C(N)C21CCC1` (10 µM), the morphology score in test [1] was 0.0229. For the same molecule, in test [2], the SARS-CoV-2 infection rate is 106% (inactive).
`CC1(C)C(=O)N(CCN2CCC(C(=O)c3ccc(F)cc3)CC2)c2ccccc21` (10 µM) gave a morphology score in test [1] of -0.158. For the same molecule, the SARS-CoV-2 infection rate in test [2] was 110% (inactive).
In the same order, the values of `CN1C2CCCC1CC(NC(=O)c1nn(C)c3ccccc13)C2` (stereo unspecified) [granisetron] (10 µM) are -0.16 and 98.5% (inactive).
The molecule `CC(C)Cn1cnc2c1c(=O)n(C)c(=O)n2C` [isbufylline] (10 µM) displayed a morphology score in test [1] of -0.0146. Also, the SARS-CoV-2 infection rate in test [2] is 106% (inactive).
The like results for `FC(F)(F)Oc1ccc2nc(-c3ccc(OCCOCCOc4ccc(-c5nc6ccc(OC(F)(F)F)cc6[nH]5)nc4)cn3)[nH]c2c1` (10 µM) were, in that order, -0.247 and 116% (inactive).
The like results for `CCCCC(=O)O[C@]1(C(=O)CO)[C@@H](C)C[C@H]2[C@@H]3CCC4=CC(=O)C=C[C@]4(C)[C@@]3(F)[C@@H](O)C[C@@]21C` (10 µM) were, in that order, -0.0636 and 112% (inactive).
The like results for `Nc1ccc(S(N)(=O)=O)cc1` [sulfanilamide] (10 µM) were, in that order, 0.0892 and 103% (inactive).
With `CN(C)Cc1c(C(=O)NCCOc2ccc(C(=O)NO)cc2)oc2ccccc12` (10 µM), in test [1], the morphology score was -0.197. For the same molecule, the SARS-CoV-2 infection rate in test [2] is 96.5% (inactive).
The like results for `CCCC(CCC)C(=O)Nc1ccn([C@@H]2O[C@H](CO)[C@@H](O)C2(F)F)c(=O)n1` (0.833333 µM) were, in that order, 0.0484 and 100% (inactive).
The like results for `C[C@]12C/C(=C/O)C(=O)C[C@@H]1CC[C@@H]1[C@@H]2CC[C@@]2(C)[C@H]1CC[C@]2(C)O` [Oxymetholone] (10 µM) were, in that order, -0.162 and 120% (inactive).
The like results for `CCOC(=O)N1CCC(=C2c3ccc(Cl)cc3CCc3cccnc32)CC1` [loratadine] (10 µM) were, in that order, 0.221 and 90% (inactive).
`Nc1ncnc2c1ncn2[C@@H]1O[C@H](CO)[C@@H](O)[C@H]1O` [adenosine] (10 µM): the morphology score in test [1] was found to be 0.0109. In test [2], the SARS-CoV-2 infection rate is 109% (inactive).
With `NCCCCCc1c[nH]cn1` [impentamine] (10 µM), the morphology score in test [1] came out at 0.128. Also, in test [2], the SARS-CoV-2 infection rate is 92.5% (inactive).
In the same order, the values of `CC(C)n1c(=O)n(C(=O)N[C@H]2C[C@H]3CC[C@@H](C2)N3C)c2ccccc21` (10 µM) are 0.0156 and 106% (inactive).
`COc1cc(C(C)=O)ccc1OCCCN1CCC(c2noc3cc(F)ccc23)CC1` [iloperidone] (10 µM): the morphology score in test [1] is -0.112. For the same molecule, the SARS-CoV-2 infection rate in test [2] is 111% (inactive).
The like results for `CO[C@@]1(NC(=O)CSC[C@@H](N)C(=O)O)C(=O)N2C(C(=O)O)=C(CSc3nnnn3C)CS[C@@H]21` [cefminox] (10 µM) were, in that order, 0.045 and 115% (inactive).
The like results for `Cc1cc(OI)c(C(C)C)cc1-c1cc(C(C)C)c(OI)cc1C` [thymol-iodide] (10 µM) were, in that order, -0.117 and 104% (inactive).
The like results for `COCCN1CCC(C(=O)NO)(S(=O)(=O)c2ccc(Oc3ccc(OC(F)(F)F)cc3)cc2)CC1` (10 µM) were, in that order, 0.0474 and 110% (inactive).
In turn, `CCCCc1ncc(/C=C(\Cc2cccs2)C(=O)O)n1Cc1ccc(C(=O)O)cc1` [eprosartan] (10 µM) came in with a morphology score in test [1] of 0.0906. Besides, the SARS-CoV-2 infection rate in test [2] is 106% (inactive).
The like results for `Cc1ncc(-c2ccnc(Nc3ccc(S(C)(=O)=O)cc3)n2)n1C(C)C` (0.833333 µM) were, in that order, -0.165 and 99.5% (inactive).
The like results for `CC(C)(C)n1nc(-c2cccc3ccccc23)c2c(N)ncnc21` [1-naphthyl-PP1] (0.833333 µM) were, in that order, 0.129 and 96.5% (inactive).
The like results for `Cc1cc(C(=O)Nc2nc3cccc(Cl)c3n2[C@@H]2CCCCN(C(=O)/C=C/CN(C)C)C2)ccn1` (0.833333 µM) were, in that order, -0.2 and 110% (inactive).
In test [1], `O=C(C1CCCCC1)N1CC(=O)N2CCc3ccccc3C2C1` (stereo unspecified) [praziquantel] (10 µM) came in with a morphology score of 0.151. Further, the SARS-CoV-2 infection rate in test [2] is 106% (inactive).
Consider `COc1ccc2nc3cc(Cl)ccc3c(Nc3cc(CN4CCCC4)c(O)c(CN4CCCC4)c3)c2n1` [pyronaridine] (0.833333 µM), for which, in test [1], the morphology score was determined as 0.282. Further, the SARS-CoV-2 infection rate in test [2] is 100% (inactive).
The like results for `CC[C@H]1OC(=O)[C@@](C)(F)C(=O)[C@H](C)[C@@H](O[C@@H]2O[C@H](C)C[C@H](N(C)C)[C@H]2O)[C@](C)(OC)C[C@@H](C)C(=O)[C@H](C)[C@H]2N(CCCCn3cc(-c4cccc(N)c4)nn3)C(=O)O[C@]12C` [solithromycin] (10 µM) were, in that order, 0.351 and 104% (inactive).
With `CO/N=C(\C(=O)N[C@@H]1C(=O)N2C(C(=O)O)=C(CSc3nc(=O)c(O)nn3C)CS[C@H]12)c1csc(N)n1` [ceftriaxone] (10 µM), the morphology score in test [1] is -0.108. Moreover, the SARS-CoV-2 infection rate in test [2] was 112% (inactive).
The like results for `O=C(O)CN1C(=O)c2cccc3cccc(c23)C1=O` [alrestatin] (10 µM) were, in that order, 0.0519 and 106% (inactive).
The like results for `COc1cc(Nc2ncc(F)c(Nc3ccc4c(n3)NC(=O)C(C)(C)O4)n2)cc(OC)c1OC` (10 µM) were, in that order, 0.09 and 124% (inactive).
The like results for `CN[C@@H]1[C@@H](O)[C@@H](O[C@@H]2[C@@H](O)[C@H](O[C@H]3O[C@H](CN)[C@@H](O)[C@H](O)[C@H]3O)[C@@H](N)C[C@H]2NC(=O)[C@@H](O)CN)OC[C@]1(C)O` [isepamicin] (10 µM) were, in that order, 0.0671 and 109% (inactive).
`NC(=O)Nc1sc(-c2ccc(F)cc2)cc1C(N)=O` (0.833333 µM) had a morphology score in test [1] of 0.0683. In addition, the SARS-CoV-2 infection rate in test [2] is 95.5% (inactive).
In test [1], `CCN(CC)Cc1nccn1-c1ccc([N+](=O)[O-])cc1C(=O)c1ccccc1Cl` [nizofenone] (10 µM) returned a morphology score of 0.148. The SARS-CoV-2 infection rate in test [2] is 98% (inactive).
In the same order, the values of `Cc1ncc(-c2csc(N=C(N)N)n2)[nH]1` [zaltidine] (10 µM) are 0.0534 and 106% (inactive).
In the same order, the values of `N#Cc1ccc(N2CCN(C(=O)COc3ccc4[nH]cc(CCN)c4c3)CC2)cc1` [donitriptan] (10 µM) are -0.0047 and 100% (inactive).
The like results for `Cc1sc2c(c1C)C(c1ccc(Cl)cc1)=N[C@@H](CC(N)=O)c1nnc(C)n1-2` (0.833333 µM) were, in that order, -0.0333 and 104% (inactive).
With `CC(C)[C@H](NS(=O)(=O)c1ccc(-c2ccc(Br)cc2)cc1)C(=O)O` (10 µM), the morphology score in test [1] was -0.0577. The SARS-CoV-2 infection rate in test [2] was 107% (inactive).
The like results for `O=C(NC(=O)c1c(F)cccc1F)Nc1cc(Cl)c(OC(F)(F)C(F)C(F)(F)F)cc1Cl` (stereo unspecified) [lufenuron] (10 µM) were, in that order, -0.0435 and 111% (inactive).
The like results for `CN[C@H](CC(C)C)C(=O)N[C@H]1C(=O)N[C@@H](CC(N)=O)C(=O)N[C@H]2C(=O)N[C@H]3C(=O)N[C@H](C(=O)N[C@H](C(=O)O)c4cc(O)cc(O)c4-c4cc3ccc4O)[C@H](O)c3ccc(c(Cl)c3)Oc3cc2cc(c3O[C@@H]2O[C@H](CO)[C@@H](O)[C@H](O)[C@H]2O[C@H]2C[C@](C)(N)[C@H](O)[C@H](C)O2)Oc2ccc(cc2Cl)[C@H]1O` (10 µM) were, in that order, 0.0907 and 104% (inactive).
The like results for `O=C1Nc2cc(Cl)c(Cl)cc2N2CCNC[C@H]12` (10 µM) were, in that order, 0.179 and 108% (inactive).
